Bioassay records (PubChem)
An excerpt weighted towards active compounds, which were near 4.3% of everything screened.
D3 ag = qHTS of D3 Dopamine Receptor Agonist: qHTS; D(3) dopamine receptor (Homo sapiens), P35462; D3R DiscoveRx beta-arrestin cells, luminescence, 90 min; max activation, %; 0.58% of 410,000 active; AID 652048, 2013; in the data active = max activation above about 30%; note: 0% is about no effect
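Agonist-mode cell screen: cells plated at 1500/well and incubated overnight at 37 °C, then exposed to library compounds for 90 min at 37 °C. Detection reagent was added for 30–60 min at room temperature, and luminescence was read.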
D3 antag = qHTS of D3 Dopamine Receptor Antagonist: qHTS. D(3) dopamine receptor (Homo sapiens), P35462. D3R cells, DiscoveRx beta-arrestin luminescence, antagonist mode; hits give low values. max response, negative = inhibition, %. 2.5% of 360,000 active. AID 652054, 2013; in the data active = max response below about -50%; inconclusive = no clear call, values can overlap the other calls; note: % is set by controls: 0 for no effect and ±100 for the full control effect
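Cells expressing the human receptor were seeded at 1500 cells/well, incubated overnight at 37 degrees C in 5% CO2, then exposed to library compounds with dopamine controls for 90 minutes at 37 degrees C before luminescent detection.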
GLP-1R inv ag = qHTS of GLP-1 Receptor Inverse Agonists (Inhibition Mode); Glucagon-like peptide 1 receptor (Homo sapiens), P43220; HEK293 GLP-1R CRE-luciferase, luminescence, 24 h; GLP-1R form is constitutively active; Potency, µM (top dose mostly 38.3 µM), inactives show top-dose activity change, negative = inhibition, actives largely listed as inhibitors; 1.6% of 410,000 active; AID 624417, 2012; note: potency is the fitted concentration of half-maximal effect; % is set by controls: 0 for no effect and ±100 for the full control effect; nearly all actives have a fitted effect of over 55% in size
Target sequence (P43220 whole entry, looked up): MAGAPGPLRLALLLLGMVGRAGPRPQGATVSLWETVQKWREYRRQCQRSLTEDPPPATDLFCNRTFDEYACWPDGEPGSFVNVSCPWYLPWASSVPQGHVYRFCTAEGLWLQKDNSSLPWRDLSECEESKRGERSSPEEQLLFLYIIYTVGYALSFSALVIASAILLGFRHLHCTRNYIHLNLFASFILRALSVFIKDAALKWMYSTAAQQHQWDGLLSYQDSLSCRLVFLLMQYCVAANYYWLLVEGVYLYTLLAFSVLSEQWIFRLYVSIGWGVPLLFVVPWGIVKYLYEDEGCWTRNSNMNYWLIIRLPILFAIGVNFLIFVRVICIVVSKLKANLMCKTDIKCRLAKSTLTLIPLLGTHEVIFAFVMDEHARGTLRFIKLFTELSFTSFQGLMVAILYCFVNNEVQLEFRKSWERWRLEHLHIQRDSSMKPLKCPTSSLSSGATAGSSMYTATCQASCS
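Constitutively active GLP-1R drives a cAMP-responsive luciferase in stably transfected HEK293 cells; test compounds are added after overnight (12 h) attachment and left 24 hr, and signal loss in luminescence marks inhibition.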
GLP1R ag = qHTS of GLP-1 Receptor Agonists; HEK293 GLP-1R CRE-luciferase, luminescence, 4-6 h; cells express a hypersensitive GLP-1R form; Potency, µM (highest dose often 45.6 µM), inactives show at the top dose activation, hits mostly activators; 0.007% of 380,000 active; AID 624172, 2012; note: potency is the fitted concentration of half-maximal effect; % of control where 0% means no effect
An asterisk follows results filed as active; ? = inconclusive; . = no result given. Unless noted, calls come from the whole dose curve; as a rule, active = well fitted curve in the direction sought with a large enough effect; inconclusive = small, poorly fitted or top-dose-only effect, or another doubt; inactive = no such curve, though single readings can be large; an effect the other way counts as inactive or inconclusive.

SMILES	D3 ag	D3 antag	GLP-1R inv ag	GLP1R ag
O=C(OCc1ccccc1Cl)c1ccc(-c2nnn(Cc3ccccc3Cl)n2)cc1	-5.1	.	11.1%	7.0%
CC(=O)Nc1cccc(NC(=O)c2ccccc2Cl)c1	-9.1	-54.6*	23.0%	0.2%
CCN1CCN(Cc2ccc(OC)c(OCc3ccccc3)c2)CC1	-8.3	?	1.2%	-7.5%
Cn1c(CCc2ccc(N)cc2)nc2ccccc21	-7.2	-51.3*	?	-4.9%
Cc1cccc(OCc2nc3ccccc3n2C)c1	-0.3	0.1	-9.4%	7.1%
O=C(CCNC(=O)c1ccc(Cl)cc1)NCC(c1ccco1)N1CCCCC1 (centres undefined)	-0.7	0.0	?	10.3%
O=c1c2ccccc2c2ccccc2c(=O)n1Cc1cccnc1	-9.0	-107.6*	4.8%	-2.9%
O=C(CN1C(=O)CSc2ccc(S(=O)(=O)N3CCCC3)cc21)NCc1ccccc1Cl	-6.1	.	-14.3%	.
Cc1ccc2nc(C3CCCN3Cc3nc(CCC(C)C)no3)[nH]c2c1 (centres undefined)	4.9	-5.5	7.08µM*	-3.6%
O=C(Cc1cccc(C(F)(F)F)c1)Nc1ccccc1N1CCCC1	-8.4	10.7	10µM*	14.0%
C/C(=C\C(=O)c1ccccc1)Nc1ccc(Cl)c(Br)c1	3.8	-55.1*	-6.6%	4.9%
COc1ccccc1CNC(=O)CCCCn1c(=O)c2ccccc2n(Cc2c(C)cc(C)cc2C)c1=O	-6.7	.	1.2%	-0.7%
COc1ccc(-c2ccc(OC)cc2)cc1	1.9	?	-1.4%	-2.4%
COc1cc(Cl)c(CNC[C@H]2O[C@@H](n3ccc(=O)[nH]c3=O)[C@H](O)[C@@H]2O)c(Cl)c1O	-49.4	0.0	-5.4%	9.2%
CN(C(=O)c1cccc(NC(=O)Cc2cccc(NC(=O)C3CCN(C(=O)CCc4ccccc4)CC3)c2)c1)C1CC1	40.2*	10.2	-6.7%	14.2%
CCCn1c(COc2cccc(C)c2)nc2ccccc21	40.6*	.	?	.
COc1ccc(CSc2nnc(Cc3sc(-c4ccccc4)nc3-c3ccccc3)o2)cc1	1.7	2.2	10µM*	1.0%
CCOC(=O)C1=C(Cn2cnc3ccccc32)NC(=O)NC1c1cc(C)ccc1C (centres undefined)	34.1*	18.8	?	-6.4%
Cc1nn(C(=O)c2cccc(Cl)c2)c(C)c1S(=O)(=O)N1CCOCC1	-5.1	.	15.5%	0.9%
Cc1csc2nc(COC(=O)CNC(=O)c3ccccc3Cl)cc(=O)n12	-7.7	.	14.7%	.
CC1CCC/C(=N\NC(=S)NCc2ccccc2)C1 (centres undefined)	-0.7	0.0	?	0.6%
Cc1ccc(Cl)cc1-c1cc(C(=O)NCc2ccc(C(F)(F)F)cc2)[nH]n1	-10.6	-54.0*	?	-1.0%
CCOc1cccc(CN2CCN(c3cccc(C(F)(F)F)c3)CC2)c1O	-60.3	-95.8*	-7.1%	18.1%
Cc1ccc(-c2nc3sc(CCNC(=O)c4ccco4)c(C)n3n2)cc1	40.3*	.	-11.8%	8.1%
OC(COc1ccccc1CNCc1cccnc1)CN1CCc2ccccc2C1 (centres undefined)	-21.8	-5.0	?	6.2%
SMILES	D3 ag	D3 antag	GLP-1R inv ag	GLP1R ag
Cc1ccc(OCCn2cccn2)c(C)c1	1.8	-1.4	17.7%	0.0%
CN1C(=O)/C(=C2\SC(N3CCCCCC3)=NC2=O)c2ccccc21	2.1	-67.4*	48.3%	11.0%
Cc1ccc2scc(N3CCN(c4ccc(F)cc4)CC3)c(=O)c2c1	-16.5	.	-10.8%	.
O=C(NCc1ccccc1)C1=C[C@@H](c2csc3ccccc23)C[C@@H](OCc2ccc(CO)cc2)O1	12.0	7.6	8.91µM*	-0.7%
COC(=O)C(C(=O)OC)C(C[N+](=O)[O-])c1ccc(OC)c(OC)c1 (centres undefined)	-4.1	12.5	13.7%	-4.7%
CCN(CC)C(=O)NC1CC2CCCC(C1)N2Cc1ccccc1 (centres undefined)	-11.0	-65.3*	6.8%	-0.2%
CCN1CCN(c2ccc(S(=O)(=O)N3CCOCC3)cc2NC(=O)C(C)Oc2cccc(Cl)c2)CC1 (centres undefined)	-17.5	-13.3	?	29.6%
COc1cccc(CC(=O)NC2CCCN(Cc3ccc(Cl)cc3)C2)c1 (centres undefined)	-11.7	-4.2	?	-1.9%
Cc1cccc(N2CCN(C(=O)c3ccc(Cl)c(S(=O)(=O)N4CCc5ccccc5C4)c3)CC2)c1C	3.1	-11.0	7.08µM*	-3.3%
N#CC1(Cc2ccc([N+](=O)[O-])cc2)c2ccccc2C=CN1C(=O)c1ccccc1 (centres undefined)	3.7	-0.9	4.9%	-30.3%
CN1CCC(=C2c3ccccc3CCc3sccc32)CC1	-79.8	-91.4*	?	-4.2%
CCOC(=O)[C@]12CCCC=C1N(Cc1ccc3c(c1)OCO3)C(=O)[C@H](CC(=O)NCCCCc1ccccc1)C2	-0.1	-50.7*	?	-4.6%
Cc1cc(C)cc(Nc2nc3ccccc3nc2-n2nc(C)cc2C)c1	3.8	.	10.1%	.
COc1cc(NC(=O)C(Cc2ccccc2)NS(=O)(=O)c2cccs2)cc(OC)c1 (centres undefined)	-7.4	.	-43.3%	-4.9%
CC[C@H](C)[C@@H](CN[C@H](CCCCNC)CNC)NCC1CCCC1	8.8	-25.1	-5.2%	-0.1%
O=C(CCN1CCN(Cc2ccccc2)CC1)Nc1cccc(Cl)c1	0.3	-58.8*	-7.3%	3.9%
CC(C)(C)n1nnnc1C(c1ccnc2ccccc12)N1CCN(C/C=C/c2ccccc2)CC1 (centres undefined)	-10.1	2.1	-11.0%	7.0%
C/C(=N\NC(=O)c1ccccc1O)c1ccc(NC(=O)Cc2ccccc2)cc1	-4.6	-9.8	-8.5%	-0.1%
Cc1ccc(C(C)C)c(OCC(O)CN(C)Cc2ccccc2)c1 (centres undefined)	-7.0	12.8	?	21.9%
OC(COc1ccccc1)CN1CCN(c2ccccc2)CC1 (centres undefined)	-4.0	-70.9*	-29.5%	-2.2%
O=C(NCCN1CCCCC1)c1cc2ccccc2[nH]1	-14.8	-71.9*	-23.0%	-14.8%
CCOC(=O)/C=C/C(=O)Nc1ccc(S(=O)(=O)Nc2c(C)cc(C)cc2C)cc1	0.6	?	?	-2.1%
COCC(C)NC(=O)c1ccc(CN2CCc3ccccc3C2)cc1 (centres undefined)	-10.9	-67.7*	-21.3%	3.9%
Cn1c(=O)c2c(SCC(=O)NCc3ccco3)nc(-c3ccccc3F)nc2n(C)c1=O	2.2	.	9.7%	.
